Experimental data from publication PMC6792352, “Limited Chemical Structural Diversity Found to Modulate Thyroid Hormone Receptor in the Tox21 Chemical Library” (Environmental Health Perspectives, 2019).
Where a name gives a salt, the structure may show the parent alone.

Each molecule was assayed on thyroid hormone receptor (endogenous TRα and TRβ). Settings: read-out: Average AC50 (uM) GH3-TRE-Antag, antagonist mode, 1 nM T3, no GH3 cytotoxicity hit.
Design: species or system GH3-TRE-Luc (rat pituitary); GH3-TRE-Luc luciferase reporter, antagonist mode against 1 nM T3, loss of signal, qHTS

Row | SMILES | AC50
1 | C[C@H](CN1CCCC1)C(=O)c1ccc(C(F)(F)F)cc1 [Lanperisone hydrochloride] | 31.4 µM
2 | CSC1=N[C@@](C)(c2ccccc2)C(=O)N1Nc1ccccc1 [Fenamidone] | 6.3 µM
3 | Sc1ccccc1 [Benzenethiol] | 44.5 µM
4 | CC[C@H](C)COC(=O)/C=C/c1ccc(N=Cc2ccc(OC)cc2)cc1 [(+)-2-Methylbutyl-4-methoxybenzyladine-4'-aminocyannate] | 62 µM
5 | Cc1c(Cl)cccc1Nc1ccccc1C(=O)O [Tolfenamic acid] | 12.5 µM
6 | CCCCCC/C=C\CCCCCCCC(=O)O [(Z)-Hexadec-9-enoic acid] | 44.5 µM
7 | Oc1c(I)cc(I)c2cccnc12 [Iodoquinol] | 11.5 µM
8 | O=C1[C@H](CC[C@H](O)c2ccc(F)cc2)[C@@H](c2ccc(O)cc2)N1c1ccc(F)cc1 [Ezetimibe] | 33.5 µM
9 | c1ccc2c(c1)Oc1ccccc1S2 [Phenoxathiin] | > 90 µM
10 | O=C(O)c1snc(Cl)c1Cl [3,4-Dichloro-5-isothiazolecarboxylic acid] | 51.4 µM
11 | CCC(COC(=O)c1cc(OC)c(OC)c(OC)c1)(c1ccccc1)N(C)C (stereo not shown) [Trimebutine maleate] | 16.3 µM
12 | CCCCCCCCCCCCNC(=N)N [Dodine] | 2.89 µM
13 | C[C@@H]1C[C@H]2[C@@H]3C[C@H](F)C4=CC(=O)C=C[C@]4(C)[C@@]3(F)[C@@H](O)C[C@]2(C)[C@@]1(O)C(=O)COC(=O)C(C)(C)C [Flumethasone pivalate] | 26.2 µM
14 | CO[C@@H]1[C@H](OC(=O)NC(=O)CCl)CC[C@]2(CO2)[C@H]1[C@@]1(C)O[C@@H]1CC=C(C)C [o-(Chloroacetylcarbamoyl)fumagillol] | 4.57 µM
15 | COc1ccccc1/C=C/C=O [trans-2-Methoxycinnamaldehyde] | 47.6 µM
16 | O=C(Nc1ccc([N+](=O)[O-])cc1)Nc1ccc([N+](=O)[O-])cc1 [4,4'-Dinitrodiphenylurea] | 0.491 µM
17 | CC(C)CCC[C@@H](C)[C@H]1CC(=O)C2=C3CC[C@H]4C[C@@H](O)CC[C@]4(C)[C@H]3CC[C@@]21C [Colestolone] | 7.21 µM
18 | CCN(CC)C(=O)N[C@H]1C[C@@H]2c3cccc4[nH]cc(c34)C[C@H]2N(C)C1 [Terguride] | 22.1 µM

Row | SMILES | AC50
19 | c1ccc2c(c1)[nH]c1cnccc12 [Norharman] | 45.1 µM
20 | CCCCCc1ccco1 [2-Pentylfuran] | 61.2 µM
21 | Nc1ccccc1N [1,2-Phenylenediamine dihydrochloride] | 92.5 µM
22 | C=CCCCCCCCCC(=O)O [10-Undecenoic acid] | 43.6 µM
23 | COC(=O)N[C@H](C(=O)N[C@@H](Cc1ccccc1)[C@@H](O)CN(Cc1ccc(-c2ccccn2)cc1)NC(=O)[C@@H](NC(=O)OC)C(C)(C)C)C(C)(C)C [Atazanavir] | 19.5 µM
24 | COc1ccc2c(c1)c1c3n2CCN(C)C3=NCC1 [Metralindole] | 28.1 µM
25 | Clc1ccc(C2(Cn3cncn3)CC(Br)CO2)c(Cl)c1 (stereo not shown) [Bromuconazole] | 72.5 µM
26 | Nc1ccc(Br)cc1 [4-Bromoaniline] | 47.9 µM
27 | O=C(CCCN1CCC(O)(c2ccc(Br)cc2)CC1)c1ccc(F)cc1 [Bromperidol] | 12.9 µM
28 | O=C(NOC[C@H](O)CO)c1ccc(F)c(F)c1Nc1ccc(I)cc1F [PD 0325901] | 4.11 µM
29 | NC(=O)Nc1ccc(Cl)c(Cl)c1 [3,4-Dichlorophenylurea] | 52.4 µM
30 | CCC(C)(C)C(=O)OC1=C(c2ccc(Cl)cc2Cl)C(=O)OC12CCCCC2 [Spirodiclofen] | 51.5 µM
31 | Cc1cc(C(C)(C)C)cc(C)c1CC1=NCCN1 [Xylometazoline hydrochloride] | 11 µM
32 | [O-][N+](=Nc1ccccc1)c1ccccc1 [Azoxybenzene] | > 50 µM
33 | CCN(CC)c1ccc2c(C)cc(=O)oc2c1 [7-Diethylamino-4-methylcoumarin] | 85.7 µM
34 | CCC[C@@]1(CCc2ccccc2)CC(O)=C([C@H](CC)c2cccc(NS(=O)(=O)c3ccc(C(F)(F)F)cn3)c2)C(=O)O1 [Tipranavir] | 36.8 µM
35 | S=C(NC1CCCCC1)NC1CCCCC1 [N,N'-Dicyclohexylthiourea] | 58.2 µM
36 | CCCc1nc2c(C)cc(-c3nc4ccccc4n3C)cc2n1Cc1ccc(-c2ccccc2C(=O)O)cc1 [Telmisartan] | 31.6 µM

Same assay, conditions: read-out: Average AC50 (uM) GH3-TRE-Antag, antagonist mode, 1 nM T3, no GH3 cytotoxicity hit, Average AC50 (uM) GH3-TRE-Antag, 24 h

Row | SMILES | AC50
37 | Nc1c2c(nc3ccccc13)CCCC2 [1,2,3,4-Tetrahydro-9-acridinamine hydrochloride] | 92.1 µM
38 | CCCCCCCCCCCCOS(=O)(=O)O [Sodium dodecyl sulfate] | > 50 µM
39 | CCCCCC[n+]1ccccc1 [1-Hexylpyridinium chloride] | 71.1 µM
40 | CC(C)n1c(/C=C/[C@H](O)C[C@H](O)CC(=O)O)c(-c2ccc(F)cc2)c2ccccc21 [Fluvastatin sodium] | 39.3 µM
